From PubChem BioAssay (NCATS) come the findings set out here.

Several values for one entry are separate records, joined by “and”; a condition that tells them apart may be missing. Equal values may be shown once. Results filed as inconclusive are left out. Activity calls are given as the source filed them. Unless noted, calls follow the shape of the dose curve; as a rule, active = well fitted curve in the direction sought with a large enough effect; inconclusive = small, poorly fitted or top-dose-only effect, or another doubt; inactive = no such curve, though single readings can be large; an effect the other way counts as inactive or inconclusive.

Assay [1] addresses Nuclear receptor subfamily 1 group I member 3 (Homo sapiens) (UniProt Q14994). The experiment in a line: Primary qHTS for antagonist of constitutive androstane receptor (CAR) against the NCATS DSHEA and TCM libraries (AID 1794836).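 Also: HepG2 cells stably expressing hCAR with CYP2B6 luciferase reporter stimulated by CITCO.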 Put shortly: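 Antagonist mode: CAR reporter luminescence (ONE-Glo) in HepG2-CYP2B6-hCAR cells stimulated with 48 uM CITCO (final) over 24 h at 37 C, compounds titrated; viability read first by CellTiter-Fluor fluorescence.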

A short description of assay [2]: Cell Viability - SK-N-SH (AID 435; calls by dose curve;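 also: potency is read from the fitted curve at half-maximal effect; compound exposure lasted 40 h at 37 °C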). The conditions noted are these: SK-N-SH neuroblastoma cell viability qHTS. Put shortly:
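Cells seeded at 1500 per well and incubated 5 hr at 37 °C. Compound added, then 40 hr at 37 °C. CellTiter-Glo added, 20 min at room temperature, luminescence read.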
On the technique in general: Quantitative high-throughput screening tests each substance at several concentrations.

Assay [3] is described as follows: Cellular Toxicity (caspase-3) Mesangial (AID 660).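 Also: combined caspase 3 and 7 activity read by Caspase-Glo luminescence; cells exposed to compound for 16 h before the caspase read.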 Put shortly: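 Mesangial cells, 1000/well, 5 h settle at 37 °C; compound 16 h, 37 °C; Caspase-Glo 3/7 reagent 20 min RT; luminescence. Norm.: DMSO = 0%, tamoxifen 100 uM = 100%. AC50, Hill fit.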
Assay [4] is described as follows: Cellular Toxicity (caspase-3) N2a (AID 665).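 Also: compound exposure lasted 16 h at 37 °C before readout.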 To be noted: N2a cells, luminescence, normalized: DMSO 0%, 10 µM staurosporine 100%; at 92.2 µM (top of the series). In short, it runs like this:
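N2a cells, 1500/well, 5 h settle at 37 °C; cpd 16 h, 37 °C; Caspase-Glo 3/7, 1 h RT; luminescence. Norm: DMSO = 0, 10 uM staurosporine = 100%. AC50, Hill fit.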

Assay [5] in a line: MultiTox-Fluor Cytotoxicity Assay - LYMP1-001 - Live Cells (AID 947).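 Also: 0% = DMSO only and full inhibition = tetraoctylammonium bromide control.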
Assay [6] is described as follows: Cell Viability - LYMP2-007 (AID 979).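 Also: cells exposed to compound for 24 h before reading; 0% = DMSO only and the negative end = 92 µM tetraoctylammonium bromide; nearly all actives have a fitted effect of over 60% in size.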 Put shortly: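 Luminescent ATP signal (CellTiter-Glo) serves as the viability read-out after 24 hr compound treatment of lymphoblastoid cells in complete medium at 37 C. Concentration-response data were fitted to the Hill equation to give AC50 values.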
Assay [7] can be described thus: Cell Viability - LYMP1-002 - Assay at 24 hr (AID 993). Also: % is scaled to controls: 0 for no effect and ±100 for the full control effect. Put shortly:
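Cells plated 2500/well, 5 hr 37 C; compounds added, 24 hr 37 C; CellTiter-Glo added, 30 min RT; luminescence read. Tetraoctylammonium bromide positive control. Hill-equation AC50.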

Assay [8] is described as follows: qHTS assay for small molecule antagonists of peroxisome proliferator-activated receptor delta signaling (AID 588535; active = well fitted inhibition curve with a large enough effect in the signal ratio, with a control signal flat, not every such curve was filed as active; the % refers to the signal ratio;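 as to max response: cells co-treated with a PPAR-delta agonist as stimulator during compound exposure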). To be noted: HEK293T PPARd-UAS-bla, beta-lactamase FRET ratio, 18 h; 460 nm channel. Put shortly:
(§1)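 HEK293T PPAR-delta-UAS-bla cells, 4000/well, 2% charcoal/dextran FBS; 5 h 37 C; cpd titration; 18 h 37 C; CCF4 2 h RT; FI 460/530 nm; Hill fit → IC50, efficacy.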

Assay [9] addresses Peroxisome proliferator-activated receptor delta (Homo sapiens) (UniProt Q03181). The assay is described as above. In short, it runs like this: as §1
In assay [10] the target is Peroxisome proliferator-activated receptor gamma (Homo sapiens) (UniProt P37231). The experiment in a line: qHTS assay for small molecule agonists of peroxisome proliferator-activated receptor gamma signaling (AID 588536; active = well fitted curve in the direction sought with a large enough effect in the signal ratio, with a control signal flat, not every such curve was filed as active; the % refers to the signal ratio;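 also: 0% = DMSO basal wells and 100% = rosiglitazone at 2 µM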). In short, it runs like this:
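PPAR-gamma-UAS-bla HEK293 cells in medium with 1% charcoal/dextran-treated FBS were exposed to compounds for 16 h at 37 C. Beta-lactamase activity was read with CCF4 substrate (405 nm excitation, 460/530 nm emission).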

The target is the same in assay [11]. The experiment in a line: qHTS assay for small molecule antagonists of peroxisome proliferator-activated receptor gamma signaling (AID 588537; active = well fitted inhibition curve with a large enough effect in the signal ratio, with a control signal flat, not every such curve was filed as active; the % refers to the signal ratio;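 also: reporter cells co-stimulated with 50 nM rosiglitazone agonist during compound treatment; % of control where 0% means no effect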). In short, it runs like this:
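Antagonist mode, beta-lactamase reporter in HEK293; charcoal/dextran FBS 1%; 3000 cells/well, 37 C 6-6.5 h; cpd titration + rosiglitazone 50 nM final, 16 h 37 C; CCF4, 2 h RT; 460/530 nm; Hill fit → IC50, efficacy.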

Assay [12] can be described thus: qHTS assay for small molecule activators of the p53 signaling pathway (AID 651743; active = well fitted activation curve with a large enough effect in the signal ratio, not every such curve was filed as active; the % refers to the signal ratio; also: % of control where 0% means no effect). The conditions noted are these: HCT-116 p53RE-bla, beta-lactamase FRET ratio, 16 h; activation: stronger effect = higher value. In short, it runs like this: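 Read-out is fluorescence intensity from the LiveBLAzer B/G FRET substrate, added for 2 hours at room temperature after HCT-116 p53RE-bla cells had been incubated with compounds for 16 hours at 37 C.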

Assay [13] can be described thus: Cell Viability - Mesenchymal (AID 546).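 Also: cells exposed to compound for 40 hours before reading; 0% = DMSO only and -100% = 100 µM tamoxifen.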 Put shortly: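 AC50 values reflect the drop in intracellular ATP in a human kidney mesenchymal line derived from normal glomeruli. Treatment lasts 40 hr at 37 °C in complete medium, and the signal comes from CellTiter-Glo luminescence.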
A short description of assay [14]: MultiTox-Fluor Cytotoxicity Assay - LYMP1-002 - Live Cells (AID 955). Also: % is scaled to controls: 0 for no effect and ±100 for the full control effect. Put shortly:
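Read-out is live-cell protease activity (cell-permeant GF-AFC substrate, fluorescence Ex/Em=405/510), where a decrease indicates acute toxicity. Human lymphoblastoid cells were treated 16 hours at 37 C in a concentration series, and AC50 values came from standard Hill modelling.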

Assay [15] in a line: Cell Viability - LYMP2-013 (AID 970).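 Also: 0% = DMSO only and full inhibition = tetraoctylammonium bromide control; nearly all actives have a fitted effect of over 55% in size.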 Put shortly: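 qHTS; 2500 lymphoblastoid cells/well; 5 hr 37 C settle; cpd 24 hr 37 C; CellTiter-Glo, 30 min RT; luminescence. AC50 = Hill fit.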
Assay [16] can be described thus: Cell Viability - LYMP2-010 (AID 981). Also: nearly all actives have a fitted effect of over 55% in size. Also: potency is read from the fitted curve at half-maximal effect. In short, it runs like this: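 Luminescent ATP signal (CellTiter-Glo) served as the viability read-out. Cells of the human lymphoblastoid line were treated with compound over a concentration range for 24 hours at 37 C, and AC50 values came from Hill-equation modeling.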
Assay [17] has as its target Bile acid receptor (Homo sapiens) (UniProt Q96RI1). The assay is described as follows: qHTS assay for small molecule antagonists of farnesoid X receptor signaling (AID 588526; calls by dose curve; also: % is scaled to controls: 0 for no effect and ±100 for the full control effect). Put shortly: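 Beta-lactamase reporter antagonist mode: HEK293T FXR-UAS-bla cells, titrated compound, CDCA stimulation, 16 h 37 C, CCF4 dye 2 h RT. Data normalized to CDCA 50 uM and DMSO; Hill-fit IC50.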

Assay [18] concerns the target Retinoic acid receptor RXR-alpha (Homo sapiens) (UniProt P19793). The experiment in a line: qHTS assay for small molecule agonists of retinoid X receptor alpha signaling (AID 588544; calls by dose curve;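 also: 0% = DMSO basal wells and 100% = reference agonist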).
Assay [19] is described as follows: qHTS assay for environmental chemicals that activate the Aryl hydrocarbon Receptor (AhR) signaling pathway (AID 651777). Also: % of control where 0% means no effect; nearly all actives have a fitted effect of over 15% in size. To be noted: 1A2-DRE human hepatoma cells, luciferase, 24 h; activation: stronger effect = higher value. In short, it runs like this: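 AhR activation is scored as a rise in luciferase from a stable DRE–CYP1A2 promoter construct in human hepatoma cells. Treatment lasts 24 hr at 37 C; detection uses One-Glo after 30 min at room temperature.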

Assay [20] is described as follows: Cell Viability - LYMP2-018 (AID 985).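 Also: compound exposure lasted 24 hr at 37 °C; plate controls were DMSO only for no effect and tetraoctylammonium bromide at 92 µM for full effect; nearly all actives have a fitted effect of over 50% in size.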 In short, it runs like this:
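Luminescent ATP signal (CellTiter-Glo, read after 30 min at room temperature) reports viable cells after 24 hr compound treatment at 37 C. Concentration-response data were fitted to the standard Hill equation for AC50.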

Bile acid receptor (Homo sapiens), sequence (Q96RI1 whole entry, looked up): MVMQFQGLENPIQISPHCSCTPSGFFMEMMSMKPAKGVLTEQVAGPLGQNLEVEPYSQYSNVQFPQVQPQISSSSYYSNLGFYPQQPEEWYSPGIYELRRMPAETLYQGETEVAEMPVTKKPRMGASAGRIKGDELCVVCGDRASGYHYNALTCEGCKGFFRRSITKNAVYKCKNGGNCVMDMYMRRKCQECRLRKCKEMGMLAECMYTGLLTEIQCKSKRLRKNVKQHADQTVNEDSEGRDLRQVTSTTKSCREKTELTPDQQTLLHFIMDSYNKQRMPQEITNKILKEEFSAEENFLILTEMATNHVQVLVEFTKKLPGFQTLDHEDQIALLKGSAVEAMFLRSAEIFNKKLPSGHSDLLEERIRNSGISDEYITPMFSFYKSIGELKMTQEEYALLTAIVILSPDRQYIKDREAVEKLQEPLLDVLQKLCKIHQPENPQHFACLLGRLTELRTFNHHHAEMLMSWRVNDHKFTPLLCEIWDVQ
Nuclear receptor subfamily 1 group I member 3 (Homo sapiens), sequence (Q14994 whole entry, looked up): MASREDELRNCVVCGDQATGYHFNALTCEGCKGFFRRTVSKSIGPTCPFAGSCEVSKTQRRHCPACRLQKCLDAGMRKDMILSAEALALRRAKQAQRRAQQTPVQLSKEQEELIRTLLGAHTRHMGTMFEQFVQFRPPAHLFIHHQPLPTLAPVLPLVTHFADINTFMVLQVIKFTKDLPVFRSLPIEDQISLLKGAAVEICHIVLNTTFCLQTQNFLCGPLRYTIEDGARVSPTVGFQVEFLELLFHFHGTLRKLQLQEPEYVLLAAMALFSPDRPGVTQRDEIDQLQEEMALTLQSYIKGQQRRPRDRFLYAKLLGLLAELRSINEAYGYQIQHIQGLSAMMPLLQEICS
Peroxisome proliferator-activated receptor delta (Homo sapiens), sequence (Q03181 whole entry, looked up): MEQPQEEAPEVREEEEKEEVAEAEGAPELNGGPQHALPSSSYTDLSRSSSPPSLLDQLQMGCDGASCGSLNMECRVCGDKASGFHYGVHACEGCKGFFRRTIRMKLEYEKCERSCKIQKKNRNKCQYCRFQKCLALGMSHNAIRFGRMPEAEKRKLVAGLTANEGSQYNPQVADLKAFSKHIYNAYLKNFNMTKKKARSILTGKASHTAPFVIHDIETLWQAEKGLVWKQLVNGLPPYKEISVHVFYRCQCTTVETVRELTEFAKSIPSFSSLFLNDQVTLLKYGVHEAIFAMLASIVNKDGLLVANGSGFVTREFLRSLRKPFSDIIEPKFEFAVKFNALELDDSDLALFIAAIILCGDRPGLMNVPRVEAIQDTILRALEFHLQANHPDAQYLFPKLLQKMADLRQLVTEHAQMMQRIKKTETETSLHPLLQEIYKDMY
Retinoic acid receptor RXR-alpha (Homo sapiens), sequence (P19793 whole entry, looked up): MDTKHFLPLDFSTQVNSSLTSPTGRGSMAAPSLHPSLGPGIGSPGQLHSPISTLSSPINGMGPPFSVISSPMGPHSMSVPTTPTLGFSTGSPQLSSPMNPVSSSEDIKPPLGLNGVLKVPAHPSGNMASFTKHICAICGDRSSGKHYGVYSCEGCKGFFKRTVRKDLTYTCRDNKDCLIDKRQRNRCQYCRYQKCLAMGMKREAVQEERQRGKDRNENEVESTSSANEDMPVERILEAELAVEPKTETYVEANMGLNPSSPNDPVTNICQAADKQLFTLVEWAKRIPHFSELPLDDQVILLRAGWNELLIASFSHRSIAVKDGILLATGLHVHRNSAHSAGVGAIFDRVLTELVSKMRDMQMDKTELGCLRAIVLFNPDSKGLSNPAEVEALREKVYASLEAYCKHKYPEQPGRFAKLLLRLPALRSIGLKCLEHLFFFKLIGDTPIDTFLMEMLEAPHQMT
Peroxisome proliferator-activated receptor gamma (Homo sapiens), sequence (P37231 whole entry, looked up): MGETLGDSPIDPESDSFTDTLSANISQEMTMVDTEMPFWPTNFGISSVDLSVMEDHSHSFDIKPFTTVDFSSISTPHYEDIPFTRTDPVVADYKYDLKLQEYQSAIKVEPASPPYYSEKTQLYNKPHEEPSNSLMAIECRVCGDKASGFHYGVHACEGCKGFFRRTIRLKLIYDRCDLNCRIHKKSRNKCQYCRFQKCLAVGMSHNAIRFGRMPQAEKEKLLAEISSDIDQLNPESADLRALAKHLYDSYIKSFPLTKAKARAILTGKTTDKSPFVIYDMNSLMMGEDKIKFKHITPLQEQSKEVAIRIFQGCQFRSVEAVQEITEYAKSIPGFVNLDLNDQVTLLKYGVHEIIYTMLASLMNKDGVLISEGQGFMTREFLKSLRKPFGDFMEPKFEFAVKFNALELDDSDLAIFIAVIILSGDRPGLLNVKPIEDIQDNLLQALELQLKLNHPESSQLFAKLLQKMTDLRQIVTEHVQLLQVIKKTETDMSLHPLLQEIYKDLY

As for `CC(C)=CCC[C@](C)(O[C@@H]1O[C@H](CO)[C@@H](O)[C@H](O)[C@H]1O)[C@H]1CC[C@]2(C)[C@@H]1[C@H](O)C[C@@H]1[C@@]3(C)CC[C@H](O)C(C)(C)[C@@H]3[C@@H](O[C@@H]3O[C@H](CO)[C@@H](O)[C@H](O)[C@H]3O)C[C@]12C`, in [1], the Potency entry was “inactive”.
Take `COc1ccc2ccc(=O)oc2c1`: in [1], the Potency entry was “inactive”.
The same measure, in the same setting: then `CCCCCCCCC/C=C/C(=O)CCc1ccc(O)c(OC)c1`, with “inactive”; and `O=C(OCC1=C[C@@H](O)[C@@H]2C=CO[C@@H](O[C@@H]3O[C@H](CO)[C@@H](O)[C@H](O)[C@H]3O)[C@H]12)c1ccc(O)cc1`, with “inactive”.
For `CC(C)(O)[C@@H]1CC[C@](C)([C@@H]2[C@H](O)C[C@]3(C)C4C[C@@H](O[C@H]5O[C@@H](CO)[C@H](O)[C@@H](O)[C@@H]5O)C5C(C)(C)[C@H](O[C@H]6OC[C@H](O)[C@@H](O)[C@@H]6O)CC[C@]56CC46CC[C@@]23C)O1` (stereo not given in full), the Potency entry in assay [1] was “inactive”.
On the same count and under the same terms, the value for `COc1ccc(/C=C/c2cc(OC)cc(=O)o2)cc1` was “inactive”.
As to `O=c1cc(-c2ccc(O)cc2)oc2cc(O[C@@H]3O[C@H](CO)[C@@H](O)[C@H](O)[C@H]3O[C@@H]3OC[C@](O)(CO)[C@H]3O)cc(O)c12`, the Potency entry in assay [1] was “inactive”.
For the molecule `CCCCCCCCCCCCCCCCCCCCCC(=O)O`, in assay [1], the Potency result was “inactive”.
On to `O=C(/C=C/c1ccc(O)c(O)c1)O[C@@H]1CC(C(=O)O)=C[C@@H](O)[C@H]1O`, for which the Potency result in [1] is “inactive”.
Same read-out and setting: the value for `CCCCCCCC/C=C\CCCCCCCCCCCCCC(=O)O` was “inactive”.
The same measure, in the same setting: the value for `CCCCCCCCC[C@@H](O)CC(=O)CCc1ccc(O)c(OC)c1` was “inactive”.
As for `O=c1cc(-c2ccc(O)c(O)c2)oc2cc(O[C@@H]3O[C@@H](CO)[C@@H](O)[C@@H](O)[C@H]3O)cc(O)c12`, the Potency entry in [1] was “inactive”.
Regarding `Oc1cc(O)c2c(c1)O[C@@H](c1cc(O)c(O)c(O)c1)[C@H](O)C2`, the Potency result in assay [1] is “inactive”.
Turning to `C=C[C@](C)(O)CCC=C(C)C`, in assay [1], the Potency result is “inactive”.
The same measure, in the same setting: then `C[C@@H]1CC[C@]2(C)CC[C@]3(C)C(=CC(=O)C4[C@@]5(C)CC[C@@H](O)[C@](C)(C(=O)O)C5CC[C@]43C)C2[C@H]1C` (stereo not given in full), with “inactive”.
Same read-out and setting: then `O=Cc1ccccc1O`, with “inactive”; and `Cc1ccc(C(C)C)cc1`, with “inactive”; and `CC[C@H](CC[C@@H](C)[C@H]1CCC2C3CCC4C[C@@H](O)CC[C@]4(C)C3CC[C@@]21C)C(C)C` (stereo not given in full), with “inactive”.
Still for that read-out and setting: then `Oc1cccc(O)c1O`, with “inactive”.
For the molecule `CC(C)(O)[C@@H]1CC[C@](C)([C@H]2[C@@H](O)C[C@@]3(C)[C@@H]4C[C@H](O)[C@H]5C(C)(C)[C@@H](O[C@@H]6OC[C@@H](O)[C@H](O)[C@H]6O[C@@H]6O[C@H](CO)[C@@H](O)[C@H](O)[C@H]6O)CC[C@@]56C[C@@]46CC[C@]23C)O1`, the Potency entry in assay [1] is “inactive”.
Take `CCCCCCC/C=C/C(=O)CCc1ccc(O)c(OC)c1`: in assay [1], the Potency entry was “inactive”.
`C=C(C)C1CC=C(C)C(O)C1` (stereo not given): the Potency result in [1] was “inactive”.
For the molecule `CC(C)=CCC[C@](C)(O[C@@H]1O[C@H](CO[C@@H]2O[C@H](CO)[C@@H](O)[C@H](O)[C@H]2O)[C@@H](O)[C@H](O)[C@H]1O)C1CC[C@]2(C)[C@@H]1[C@H](O)CC1[C@@]3(C)CC[C@H](O[C@@H]4O[C@H](CO)[C@@H](O)[C@H](O)[C@H]4O[C@@H]4O[C@H](CO)[C@@H](O)[C@H](O)[C@H]4O)C(C)(C)[C@@H]3CC[C@]12C` (stereo not given in full), the activity change, negative = inhibition in assay [1] is -31.6% [at 8.32 µM] (inactive).
`O[C@@H]1[C@@H](O)[C@H](OC/C=C/c2ccccc2)O[C@H](CO[C@@H]2OC[C@H](O)[C@H](O)[C@H]2O)[C@H]1O`: the Potency result in assay [1] is “inactive”.
On to `CC1=C2[C@H](/C=C(\C)C(=O)O)CC[C@@H](C)[C@H]2CC1`, for which, in assay [1], the Potency result was “inactive”.
With `COC1=CC(=O)O[C@@H](/C=C/c2ccc3c(c2)OCO3)C1`, in [2], the Potency is > 92 µM (inactive). For the same molecule, the molecule was called inactive in [3] and in assay [10]. Besides, the caspase-3 activation in assay [4] was -17.2% (inactive). For the same molecule, the Potency result in [5], in assay [6], in [7], in [9] and in assay [11] was “inactive” each time. In [8], the max response stood at 27.2%. For the same molecule, in [12], the activation is -5.07% (inactive).
`CCCCC[C@H](O)CC(=O)CCc1ccc(O)c(OC)c1`: the Potency entry in assay [1] is “inactive”.
On to `O=C=NC1CCCCC1`, for which the Potency in assay [2] was > 92 µM (inactive). The molecule was called inactive in [13], in [3], in assay [14] and in assay [17]. For the same molecule, the Potency entry in assay [5], in assay [15], in assay [16], in assay [7], in assay [11] and in [18] was “inactive” each time. Moreover, the activation was -1.8% (inactive) and -1.61% (inactive) in [12]; 2.61% (inactive) and 5.17% (inactive) in assay [19].
Consider `C=CC1CC=CCC1` (stereo not given), for which the Potency was > 92 µM (inactive) in assay [2] and 39.8 µM (active) in [16]. For the same molecule, the call in assay [13], in assay [14], in assay [17] and in [10] was inactive. Moreover, the Potency result in assay [5], in [20], in assay [7], in [9], in assay [11] and in assay [18] was “inactive” each time. Moreover, in assay [8], the max response is 33.6% and -2.58%. The activation in assay [12] was -3.44% (inactive); in assay [19], 0.186% (inactive) and 0.879% (inactive).
